This is a sample that favours compounds with a hit; in the whole collection about 2.2% have one here.
Statin myotox sup: suppressors of statin myotoxicity in C2C12 myotubes, primary screen, cell-based, single point, plate reader | C2C12 myotubes + simvastatin, ATP luminescence, 48 h; scaled: DMSO 0, geranylgeraniol control 100 | rescue of ATP level, % at 7.49 µM | hit rate 0.78% among 330,000;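 active = mean ATP rescue above about 67%, or every replicate alone reaching that limit, limit read from the data, passing the limit was not always enough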;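 also: myotubes were challenged with 10 µM simvastatin during compound exposure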
miR122 inh: miR-122 Renilla sensor signal increase in Huh7, primary screen, miR-122 inhibitor project, cell-based, single point, plate reader; hit rate 0.3% among 340,000; AID 602342, 2012; Huh7 miR-122 Renilla luciferase sensor, 48 h; neutral wells = 0, positive control = 100; activation (reporter increase), % at 12.5 µM;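 active = mean replicate activation score at least 90 and every replicate individually at or above 90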;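 also: higher luciferase means less miR-122 activity so hits act as miR-122 inhibitors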
DENV2 CPE rescue: inhibitors of DENV2 cytopathic effect, primary screen, cell-based, plate reader, single concentration. DENV2-infected cells, cytopathic effect rescue. CPE inhibition, % at 9.99 µM. hit rate 1.7% among 350,000; in the data active = CPE inhibition above about 20%, passing the limit was not always enough; tested in BHK-21 cells;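 also: 0% = median of neutral control wells and 100% = median of positive control wells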
PGC1a acetyl inh: inhibitors of PGC1a acetylation signal, primary screen, cell-based, U2OS, AlphaScreen, inhibitor mode; AlphaScreen anti-acetyl-lysine; with virally co-expressed GCN5 acetyltransferase; inhibition, % at 15.6 µM; hit rate 0.17% among 350,000; AID 651687, 2012;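 active = every replicate shows inhibition of at least 40%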;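 also: 0% = neutral control wells and 100% = positive control wells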
PvdQ inh: P. aeruginosa PvdQ acylase inhibitors, primary screen, biochemical, fluorescence, plate reader and imaging, single point. PvdQ acylase [Pseudomonas aeruginosa LESB58]. purified PvdQ acylase. inhibition, % at 10 µM. hit rate 0.063% among 340,000; in the data active = inhibition above about 30%, passing the limit was not always enough;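 also: 0% = vehicle neutral wells and 100% = reference inhibitor wells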
Numbers without * were called inactive; u = inconclusive; x = no result given; ! = a repeat was not active; [ ] = dose if it differs, or a comment.

SMILES	Statin myotox sup	miR122 inh	DENV2 CPE rescue	PGC1a acetyl inh	PvdQ inh
CCOC(=O)N1CCN(S(=O)(=O)c2cc(OCC)ccc2OCC)CC1	29	143*	x	-7	4
Cc1ccc(S(=O)(=O)N(C)CC(=O)Oc2ccc(-c3nnco3)cc2)cc1	2	-3	126*	5	-14
COCCNC(=O)C[C@H]1CC[C@H]2[C@@H](COc3ccc(NC(=O)c4ccno4)cc3C(=O)N2C)O1	-4	35[16.7 µM]	2	-4	x
NC(=O)[C@@H]1CC2(CC(c3cccc(NC(=O)COc4ccc(Cl)cc4)c3)=NO2)CN1C(=O)COc1ccc(Cl)cc1 (some centres undefined)	31	-8	u	3	-11
CCCOc1ccccc1C1CC(=O)NC2=C1C(=O)CCC2 (centres undefined)	-52	59	x	6	-15
O=S(=O)(c1cccc(C(F)(F)F)c1)N1CCN(CC(O)COCc2ccccc2)CC1 (centres undefined)	5	-4	63*	-4	-1
O=C(O)Cn1nc(-c2ccccc2)cc1-c1ccccc1	2	-2	80*	19	-19
COc1ccc(S(=O)(=O)N(C)C[C@H]2Oc3ccc(NC(=O)NC4CCCCC4)cc3CC(=O)N([C@H](C)CO)C[C@@H]2C)cc1	8	-2[16.7 µM]	16	4	x
CC(=O)NC[C@@H]1[C@@H](c2ccc(-c3cccnc3)cc2)[C@@H](CO)N1C(=O)C1CC1	1	21[16.7 µM]	7	2	x
C[C@@H]1CCCCO[C@H](CN(C)S(=O)(=O)c2ccc(Cl)cc2)[C@H](C)CN([C@@H](C)CO)C(=O)c2cc(NS(C)(=O)=O)ccc2O1	163*	5[16.7 µM]	1	-5	x
Cc1ccc(S(=O)(=O)N[C@H]2CC[C@H](CCNC(=O)C3CCOCC3)O[C@H]2CO)cc1	-1	x	8	-13	x
O=S1(=O)C=C(N2CCCCC2)c2ccccc21	108*	-5	x	3	-11
NC(=O)C1CCN(Cc2nc3cc(Cl)ccc3c(=O)[nH]2)CC1	102*	0	x	1	-3
COc1ccc(C#Cc2ccc3c(c2)O[C@H](CN(C)C(=O)Nc2cccc(OC)c2)[C@@H](C)CN([C@H](C)CO)S3(=O)=O)cc1	u	26[16.7 µM]	-7	17	x
O=C(N[C@H]1CC[C@H](CCNS(=O)(=O)c2cccc(Cl)c2)O[C@@H]1CO)c1ccccc1	1	x	6	1	x
C[C@@H]1CN([C@@H](C)CO)C(=O)CCCn2cc(nn2)CO[C@@H]1CN(C)Cc1ccc(C(=O)O)cc1	x	x	-3	8	x
Cc1ccc(CNC(=O)C2CCCC2)cc1	-3	-2	2	x	-1
O=C(NNc1c(F)c(F)cc(F)c1F)C1CCN(S(=O)(=O)c2ccccc2F)CC1	-2	x	43*	x	-5
C=CCC[C@@H](Cc1ccc(F)cc1)C(=O)OC[C@@H](NC(=O)[C@@H](CC=C)CC(=O)N[C@H](CO)Cc1ccccc1)C(C)(C)C	4	x	25*	x	6
Cc1ccc(S(=O)(=O)N(C)C[C@H]2OCCCC[C@@H](C)Oc3ccc(NC(=O)Nc4ccc(C(F)(F)F)cc4)cc3C(=O)N([C@H](C)CO)C[C@@H]2C)cc1	x	-6[16.7 µM]	67*	2	x
COC(=O)C[C@@H]1CC[C@H]2[C@@H](COc3ccc(NC(=O)c4ccc(C(F)(F)F)cc4)cc3C(=O)N2C)O1	-4	-6[16.7 µM]	99*	-1	x
Cc1noc(C)c1NC(=O)Nc1cccc2c1O[C@H](CN(C)CC1CC1)[C@H](C)CN([C@H](C)CO)C2=O	3	-1[16.7 µM]	-3	2	x
C[C@H](CO)N1C[C@H](C)[C@@H](CN(C)S(C)(=O)=O)Oc2ccc(NS(=O)(=O)c3ccccc3)cc2CC1=O	1	2[16.7 µM]	70*	6	x
Cc1noc(C)c1NC(=O)N(C)C[C@H]1Oc2c(NC(=O)c3ccc(-c4nccs4)cc3)cccc2C(=O)N([C@H](C)CO)C[C@H]1C	13	-7[16.7 µM]	9	-1	x
CO[C@@H]1CN(C)C(=O)c2cc(NC(=O)c3ccc4c(c3)OCO4)ccc2OC[C@@H](C)N(CC2CC2)C[C@H]1C	-4	x	0	105*	x
SMILES	Statin myotox sup	miR122 inh	DENV2 CPE rescue	PGC1a acetyl inh	PvdQ inh
CC1CCN(c2ncnc3c2cnn3Cc2ccc(Cl)cc2)CC1	172*	0	x	1	-10
CCCC#Cc1ccc([C@@H]2[C@H]3CN(Cc4cncnc4)CCCCN3[C@H]2CO)cc1	x	33[16.7 µM]	29*	-1	x
CO[C@H]1CN(C)C(=O)c2ccc(NC(=O)C3CCCC3)cc2OC[C@H](C)N(C)C[C@@H]1C	x	x	52*	x	x
COc1cccc(NC(=O)N[C@@H]2C=C[C@@H](CC(=O)N3CCCCC3)O[C@@H]2CO)c1	x	x	11	13	x
CC(=O)Nc1cc(-c2ccc(C(=O)NC3CC3)cc2)cn2c(-c3cccc(C(F)(F)F)c3)cnc12	-7	-5	38*	2	x
CC1=C/C(=N\OS(=O)(=O)c2ccccc2)C(C)=CC1=O	x	-8	x	60*	-6
C[C@@H]1CCCCO[C@H](CN(C)S(=O)(=O)c2cccs2)[C@H](C)CN([C@H](C)CO)C(=O)c2cc(NC(=O)Nc3ccc(F)cc3)ccc2O1	6	-3[16.7 µM]	0	-11	x
O=C(c1ccccc1)N1CC[C@@H]2[C@H](CO)Nc3ccc(C#Cc4cccc(F)c4)cc3[C@@H]21	-46	-1[16.7 µM]	116*	2	x
CC(Oc1ccc(F)cc1)C(=O)Nc1nc(-c2ccccn2)cs1 (centres undefined)	28	1	2	8	-19
C[C@@H]1CCCCO[C@@H](CN(C)CC2CCCCC2)[C@H](C)CN([C@@H](C)CO)C(=O)c2cc(NC(=O)Nc3ccc(F)cc3)ccc2O1	x	0[16.7 µM]	29*	-14	x
NC(=O)c1ccc(-c2nnn(CC(=O)N(C3CCCC3)C3CCS(=O)(=O)C3)n2)cc1 (centres undefined)	4	0	3	-2	1
CN(C)CCCN(C(=O)c1cc2cc([N+](=O)[O-])ccc2s1)c1nc2cc3c(cc2s1)OCCO3	11	x	-5	54*	7
Cc1ccc(S(=O)(=O)Nc2ccc3c(c2)C(=O)N([C@@H](C)CO)C[C@H](C)[C@H](CN(C)S(=O)(=O)c2ccc(F)cc2)OCCCC[C@@H](C)O3)cc1	x	11[16.7 µM]	12	-12	x
O=S(=O)(NC1CC2CCC1C2)c1ccc2c(c1)OCCO2 (centres undefined)	3	126*	x	3	0
C[C@H](CO)N1C[C@H](C)[C@H](CN(C)C(=O)NC2CCCC2)Oc2ncc(-c3cccc(F)c3)cc2C1=O	4	-4[16.7 µM]	2	4	x
O=C(C[C@@H]1CC[C@@H]2[C@H](COC[C@H](O)CN2S(=O)(=O)c2cccc(Cl)c2)O1)NCc1ccncn1	9	4[16.7 µM]	0	-2	x
CCC(=O)N(CC(C)C)C[C@@H]1[C@@H](c2ccccc2)[C@@H](CO)N1S(C)(=O)=O	x	x	29*	x	x
COc1cccc(-c2ccc([C@@H]3[C@H]4CN(C(=O)c5ccc(F)cc5)CCCCN4[C@H]3CO)cc2)c1	-38	5[16.7 µM]	6	-22	x
COc1ccc(NC(=O)N(C)C[C@H]2Oc3c(NC(=O)C4CCOCC4)cccc3C(=O)N([C@H](C)CO)C[C@@H]2C)cc1	-13	7[16.7 µM]	-5	-12	x
